For two compounds, outcome results are on record in PubChem BioAssay AID720609 (Broad Institute, 2013).

This assay is described as follows: HeLa cell viability over time, late-stage follow-up, mechanism study for HRAS target identification, CellTiter-Glo ATP luminescence, 8-48 h, dry powder (AID 720609). In general terms: ATP-based viability assays read luminescence as a measure of living cells.

The structures appear in SMILES notation. Entries with a potency or affinity are not part of this list. The source made the active and inactive calls.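 How the source made its calls: active means viability signal falls with a fitted half-maximal concentration at or below a set limit at all three treatment times; inconclusive means treatment times disagree, or a flat partial drop, or poor fit; inactive means inactive at every treatment time.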

Take `CCC(=O)N(c1ccc(OC)c(Cl)c1)C(C(=O)NCCc1ccccc1)c1cccs1` (configuration not stated): the compound was classed as inactive.

Consider `Cc1onc(C(=O)N2CCN(C(c3ccncc3)c3ccncc3)CC2)c1[N+](=O)[O-]`, for which the outcome was inactive.
